# Key:
# Assay in all cases: cross-link between two proteins; cross-linking mass spectrometry
# [1] = molecular target: Cytochrome b-c1 complex subunit 2, mitochondrial (UniProt P23004)
# [2] = molecular target: NADH dehydrogenase [ubiquinone] 1 alpha subcomplex subunit 1 (UniProt Q02377)
# [3] = molecular target: NADH dehydrogenase [ubiquinone] 1 alpha subcomplex subunit 13 (UniProt Q95KV7)
# [4] = molecular target: NADH dehydrogenase [ubiquinone] 1 alpha subcomplex subunit 7 (UniProt Q05752)
# [5] = molecular target: NADH dehydrogenase [ubiquinone] 1 beta subcomplex subunit 11, mitochondrial (UniProt Q8HXG5)
# [6] = molecular target: NADH dehydrogenase [ubiquinone] 1 beta subcomplex subunit 4 (UniProt P48305)
# [7] = molecular target: NADH dehydrogenase [ubiquinone] iron-sulfur protein 4, mitochondrial (UniProt Q02375)
# Chain of NADH dehydrogenase [ubiquinone] iron-sulfur protein 4, mitochondrial (Q02375 whole entry): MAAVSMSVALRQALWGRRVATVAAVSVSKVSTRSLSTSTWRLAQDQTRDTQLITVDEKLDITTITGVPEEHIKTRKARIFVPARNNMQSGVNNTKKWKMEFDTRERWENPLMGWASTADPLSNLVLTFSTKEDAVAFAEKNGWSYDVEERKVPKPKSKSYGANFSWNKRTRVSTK
# Chain of Cytochrome b-c1 complex subunit 2, mitochondrial (P23004 whole entry, one chain of several): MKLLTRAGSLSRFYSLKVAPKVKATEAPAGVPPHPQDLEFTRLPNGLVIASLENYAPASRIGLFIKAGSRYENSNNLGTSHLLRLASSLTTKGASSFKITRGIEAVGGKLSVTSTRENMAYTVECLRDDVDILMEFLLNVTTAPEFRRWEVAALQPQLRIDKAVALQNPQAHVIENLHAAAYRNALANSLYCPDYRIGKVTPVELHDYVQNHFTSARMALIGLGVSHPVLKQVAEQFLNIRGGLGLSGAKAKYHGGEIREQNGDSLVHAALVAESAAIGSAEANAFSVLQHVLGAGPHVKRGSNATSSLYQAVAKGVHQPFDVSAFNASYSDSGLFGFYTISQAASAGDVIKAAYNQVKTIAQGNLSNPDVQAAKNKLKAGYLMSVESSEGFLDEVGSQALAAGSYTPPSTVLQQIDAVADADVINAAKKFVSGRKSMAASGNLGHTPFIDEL
# Chain of NADH dehydrogenase [ubiquinone] 1 beta subcomplex subunit 11, mitochondrial (Q8HXG5 whole entry, one chain of several): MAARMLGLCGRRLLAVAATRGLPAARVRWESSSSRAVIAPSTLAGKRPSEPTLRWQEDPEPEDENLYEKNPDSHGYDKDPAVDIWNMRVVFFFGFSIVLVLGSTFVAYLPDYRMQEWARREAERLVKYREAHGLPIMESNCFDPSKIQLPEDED
# Chain of NADH dehydrogenase [ubiquinone] 1 alpha subcomplex subunit 1 (Q02377 whole entry, one chain of several): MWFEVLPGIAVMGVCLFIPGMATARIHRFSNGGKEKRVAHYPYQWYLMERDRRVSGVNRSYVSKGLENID
# Chain of NADH dehydrogenase [ubiquinone] 1 alpha subcomplex subunit 13 (Q95KV7 whole entry, one chain of several): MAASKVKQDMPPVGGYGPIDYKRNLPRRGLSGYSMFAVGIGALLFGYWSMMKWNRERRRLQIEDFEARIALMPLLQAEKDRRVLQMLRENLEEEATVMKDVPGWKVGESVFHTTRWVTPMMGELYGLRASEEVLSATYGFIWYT
# Chain of NADH dehydrogenase [ubiquinone] 1 alpha subcomplex subunit 7 (Q05752 whole entry, one chain of several): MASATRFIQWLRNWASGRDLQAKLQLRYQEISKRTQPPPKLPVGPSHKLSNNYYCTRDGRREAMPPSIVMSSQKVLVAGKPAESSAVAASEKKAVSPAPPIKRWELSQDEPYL
# Chain of NADH dehydrogenase [ubiquinone] 1 alpha subcomplex subunit 6, Q02366 (Q02366 whole entry, one chain of several): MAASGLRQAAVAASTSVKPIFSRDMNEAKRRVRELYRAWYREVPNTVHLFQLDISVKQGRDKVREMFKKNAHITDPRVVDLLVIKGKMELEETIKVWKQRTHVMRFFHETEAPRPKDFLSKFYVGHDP
# Chain of NADH dehydrogenase [ubiquinone] 1 beta subcomplex subunit 4 (P48305 whole entry, one chain of several): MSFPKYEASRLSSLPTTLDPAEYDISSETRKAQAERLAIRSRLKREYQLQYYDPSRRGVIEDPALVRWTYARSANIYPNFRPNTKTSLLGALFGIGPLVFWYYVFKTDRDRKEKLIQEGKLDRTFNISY
substance,measurement,setting,value
"Cytochrome b-c1 complex subunit 7, P00129",listed as a hit,[1],yes
"Cytochrome c1, heme protein, mitochondrial, P00125",listed as a hit,[1],yes
"NADH dehydrogenase [ubiquinone] 1 alpha subcomplex subunit 8, P42029",listed as a hit,[2],yes
"NADH dehydrogenase [ubiquinone] iron-sulfur protein 5, Q02379",listed as a hit,[3],yes
"NADH dehydrogenase [ubiquinone] 1 alpha subcomplex subunit 5, P23935",listed as a hit,[4],yes
"NADH dehydrogenase [ubiquinone] 1 beta subcomplex subunit 9, Q02369",listed as a hit,[5],yes
"NADH dehydrogenase [ubiquinone] 1 beta subcomplex subunit 8, mitochondrial, Q02372",listed as a hit,[5],yes
"Cytochrome b-c1 complex subunit 1, mitochondrial, P31800",listed as a hit,[6],yes
"NADH dehydrogenase [ubiquinone] iron-sulfur protein 3, mitochondrial, P23709",listed as a hit,[7],yes
"NADH dehydrogenase [ubiquinone] 1 alpha subcomplex subunit 6, Q02366",listed as a hit,[7],yes
